Most compounds without a hit are left out; they make up all but 21% or so of the library.
Pf growth 96h – P. falciparum growth inhibition at 96 hour, primary screen for plastid delayed-death inhibitors | 320,000 tested, 6.9% active | AID 504834 | Potency, µM (doses to about 28.7 µM), usual class: inhibitors | P. falciparum luciferase reporter growth, 96 h
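Delayed-death screen, second-generation endpoint: infected erythrocytes, 2% hematocrit, 0.05% parasitemia final; 96 hours at 37 C, 5% CO2; luciferase detection reagent; luminescence decrease equals reduced growth.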
Sm TGR block – S. mansoni TGR enzyme inhibition | Q962Y6 | purified TGR, DTNB reduction, TNB absorbance 405 nm | Potency, µM (series often up to 114 µM), most hits filed as inhibitors | 360,000 tested, 3% active; note: nearly all actives have a fitted effect of over 60% in size
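Kinetic colorimetric format: TGR-catalysed, NADPH-driven DTNB reduction monitored via TNB absorbance. Enzyme dispensed at 20 nM; compound exposure 15 min at room temperature before reaction start.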
Cycloheximide cs – counter-screen hit for Shiga toxin inhibitors, cycloheximide; cell reporter, cycloheximide protein synthesis inhibition counterscreen; max response, %; 300,000 tested, 12% active; in the data active = max response mostly above about 13%, no sharp cut-off; inactive = mostly below about 14%; note: read at 38.3 µM for the half of the compounds with a filed dose
Pf growth 48h – inhibits P. falciparum growth in the first generation, 48 h. P. falciparum luciferase growth in erythrocytes, 48 h. Potency, µM (series often up to 28.7 µM), usual class: inhibitors. 310,000 tested, 5.9% active. AID 504832
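Firefly luciferase activity from engineered P. falciparum reports growth; inhibitors lower the luminescent signal. Cultures contained 2% hematocrit erythrocytes at 0.1% final parasitemia.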
NS1 inh – influenza NS1 inhibition | 270,000 tested, 0.4% active | Potency, µM (doses to about 46.1 µM); calls by dose curve; note: actives are rising curves; nearly all actives have a fitted effect of over 50% in size
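S. cerevisiae expressing influenza A NS1, grown in glucose, washed, then diluted 1:100 into pH 6.0 -URA galactose medium with 23 nl compound. Growth recovery read as OD600; NS1-free strain serves as control.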
Shiga toxin inh – blocks Shiga toxin action in Vero cells | 290,000 tested, 9.2% active | Vero cells, Shiga toxin protein synthesis inhibition reporter | inhibition, % at 38.7 µM | AID 2315; in the data active = inhibition mostly above about 28%, no sharp cut-off; inactive = mostly below about 43%
Hits are given with their value. Unless noted, calls come from the whole dose curve; as a rule, active = well fitted curve in the direction sought with a large enough effect; inconclusive = small, poorly fitted or top-dose-only effect, or another doubt; inactive = no such curve, though single readings can be large; an effect the other way counts as inactive or inconclusive.

Results for O=C(CNS(=O)(=O)c1ccc(F)cc1)Nc1ccc(C(F)(F)F)cc1 ?
Pf growth 96h: inactive; Sm TGR block: inactive; Cycloheximide cs: inactive; NS1 inh: inactive; Shiga toxin inh: inactive

How did CN1CCc2cccc3c2C1Cc1ccc(O)c(O)c1-3 (stereo unspecified) do in these assays?
Pf growth 96h: 10µM; Cycloheximide cs: inactive; Pf growth 48h: inconclusive; NS1 inh: inconclusive; Shiga toxin inh: inactive

Results for CC1CCN(S(=O)(=O)c2ccc3c(c2)oc(=O)n3CC(=O)NCc2ccc3c(c2)OCO3)CC1 ?
Pf growth 96h: inconclusive; Sm TGR block: inactive; Cycloheximide cs: inactive; NS1 inh: inactive; Shiga toxin inh: inactive

Results for C[C@@]12CCc3occc3[C@H]1CC[C@@]13C[C@@H](CC[C@H]12)[C@@](O)(CO)C3 ?
Cycloheximide cs: inactive; Shiga toxin inh: inactive

How did CC(C)(C)C(=O)OCCNc1nc(-c2ccccc2)nc2ccccc12 do in these assays?
Pf growth 96h: inconclusive; Sm TGR block: inactive; Cycloheximide cs: inactive; Pf growth 48h: inconclusive; NS1 inh: inactive; Shiga toxin inh: inactive

How did COc1ccc(/C=C(\NC(=O)c2ccccc2)C(=O)NC2CCS(=O)(=O)C2)cc1 (stereo unspecified) do in these assays?
Pf growth 96h: inactive; Sm TGR block: inactive; Cycloheximide cs: inactive; Pf growth 48h: inconclusive; NS1 inh: inactive; Shiga toxin inh: inactive

How did CC1(C(=O)NC2CCCCCCC2)CCC(=O)N1Cc1cccs1 (stereo unspecified) do in these assays?
Pf growth 96h: inconclusive; Sm TGR block: inactive; Cycloheximide cs: inactive; NS1 inh: inactive; Shiga toxin inh: inactive

Results for C=Cc1cccc(NC(=O)COc2ccccc2)c1 ?
Pf growth 96h: inconclusive; Sm TGR block: inactive; Cycloheximide cs: 34.7; Pf growth 48h: inactive; NS1 inh: inactive; Shiga toxin inh: inactive

Results for CC(C)C(=O)OCC(=O)Nc1ccc(N=Nc2ccccc2)cc1 ?
Pf growth 96h: inactive; Sm TGR block: inactive; Cycloheximide cs: 31; Pf growth 48h: inactive; NS1 inh: inactive; Shiga toxin inh: 46

Results for COCc1cc(C)nc2sc(C(=O)Nc3cccc(OC)c3)c(N)c12 ?
Pf growth 96h: inconclusive; Sm TGR block: inconclusive; Cycloheximide cs: 53.6; Pf growth 48h: inactive; NS1 inh: inactive; Shiga toxin inh: 65.9

How did CCOc1ccc(-c2nnc(-c3cccs3)o2)cc1 do in these assays?
Pf growth 96h: inconclusive; Sm TGR block: inactive; Cycloheximide cs: 45; Pf growth 48h: inactive; NS1 inh: inactive; Shiga toxin inh: 130

Results for N#Cc1ccccc1CSc1nc2ccsc2c(=O)n1Cc1ccccn1 ?
Pf growth 96h: inconclusive; Sm TGR block: inactive; Cycloheximide cs: 17.6; Pf growth 48h: inactive; NS1 inh: inactive; Shiga toxin inh: inactive

What do the screens show for `Cc1ccc(NC(=O)C(=O)N2CCCC2)cc1Cl`?
Pf growth 96h: inactive; Sm TGR block: inactive; Cycloheximide cs: 38.7; Pf growth 48h: inactive; NS1 inh: inactive; Shiga toxin inh: 115.9

How did Cc1ccc(C(=O)Nc2nc(=O)n(C(=O)c3ccccc3C)s2)cc1 do in these assays?
Pf growth 96h: inactive; Sm TGR block: inactive; Cycloheximide cs: inactive; NS1 inh: inactive; Shiga toxin inh: inactive

How did OCc1cn(Cc2ccc(O)c3ncccc23)cn1 do in these assays?
Pf growth 96h: 6.6µM; Sm TGR block: inconclusive; Pf growth 48h: 5.2µM

What do the screens show for `Nc1ccc2nc(-c3ccc(N)c(Cl)c3)[nH]c2c1`?
Sm TGR block: inactive; Cycloheximide cs: 25; Pf growth 48h: inconclusive; NS1 inh: inactive; Shiga toxin inh: 77

How did Cc1ccc(OCc2nnc(N)s2)cc1C do in these assays?
Pf growth 96h: inactive; Sm TGR block: inactive; Cycloheximide cs: 21; Pf growth 48h: inactive; NS1 inh: inactive; Shiga toxin inh: 59

How did CCOC(=O)C1(Cc2ccccc2C)CCCN(C(=O)CCc2cccnc2)C1 (stereo unspecified) do in these assays?
Pf growth 96h: inactive; Sm TGR block: inactive; Cycloheximide cs: 32; Pf growth 48h: inconclusive; NS1 inh: inactive; Shiga toxin inh: 33

Results for COc1ccc(-c2cc(-c3ccccc3)nc(N3CCCC3)n2)cc1OC ?
Pf growth 96h: inactive; Sm TGR block: inactive; Cycloheximide cs: inactive; Pf growth 48h: 9.3µM; NS1 inh: inactive; Shiga toxin inh: inactive

How did COc1ccccc1NC(=S)Nc1cccc2cnccc12 do in these assays?
Pf growth 96h: inactive; Sm TGR block: inconclusive; Cycloheximide cs: inactive; Pf growth 48h: inactive; NS1 inh: inactive; Shiga toxin inh: inactive

Results for CCOC(=O)C1=C(C)N(CC(C)C)C(=O)/C1=C\c1ccc(OCC(=O)Nc2ccccc2)cc1 ?
Pf growth 96h: inactive; Sm TGR block: inactive; Cycloheximide cs: inactive; Pf growth 48h: inconclusive; NS1 inh: inactive; Shiga toxin inh: inactive

What do the screens show for `CCc1ccc2oc(C(=O)Nc3nonc3C)c(C)c2c1`?
Pf growth 96h: inactive; Sm TGR block: inactive; Cycloheximide cs: 36; Pf growth 48h: inactive; NS1 inh: inactive; Shiga toxin inh: 106

What do the screens show for `Cc1ccc2oc(C(=O)NCc3ccc4c(c3)OCO4)c(C)c2c1`?
Pf growth 96h: inactive; Sm TGR block: inactive; Cycloheximide cs: 24; Pf growth 48h: inactive; NS1 inh: inactive; Shiga toxin inh: inactive

What do the screens show for `COc1cc2c(cc1NC(=O)C(C)N1CCN(S(=O)(=O)c3ccc(C)c(C)c3)CC1)oc1ccccc12` (stereo unspecified)?
Pf growth 96h: 3.3µM; Sm TGR block: inactive; Cycloheximide cs: inactive; NS1 inh: inactive; Shiga toxin inh: inactive

How did CCOc1cc([N+](=O)[O-])cc2c1C(=O)Nc1ccccc1O2 do in these assays?
Pf growth 96h: inconclusive; Sm TGR block: inactive; Cycloheximide cs: 25; Pf growth 48h: inconclusive; Shiga toxin inh: inactive

How did CCc1cc(C(=O)OC)c(NC(=O)CN2CCN(C(=O)C3CCCO3)CC2)s1 (stereo unspecified) do in these assays?
Pf growth 96h: 0.66µM; Sm TGR block: inconclusive; Cycloheximide cs: inactive; Pf growth 48h: inconclusive; NS1 inh: inactive; Shiga toxin inh: inactive

What do the screens show for `O=C(Cc1ccccc1)NN1CCCCC1`?
Pf growth 96h: inactive; Sm TGR block: inactive; Cycloheximide cs: inactive; Pf growth 48h: inactive; NS1 inh: inactive; Shiga toxin inh: inactive

Results for COc1cc2c(cc1NC(=O)CN1CCN(S(=O)(=O)c3ccc(C)cc3)CC1)oc1ccccc12 ?
Pf growth 96h: inactive; Sm TGR block: inactive; Cycloheximide cs: inactive; Pf growth 48h: inactive; NS1 inh: inactive; Shiga toxin inh: inactive

How did O=C1CCC(=O)N1c1ccccc1 do in these assays?
Pf growth 96h: inactive; Sm TGR block: inactive; Cycloheximide cs: inactive; Pf growth 48h: inactive; NS1 inh: inactive; Shiga toxin inh: inactive

What do the screens show for `O=C(Nc1ccc(N2CCOCC2)cc1)c1cccc(S(=O)(=O)N2CCC(Cc3ccccc3)CC2)c1`?
Pf growth 96h: inconclusive; Sm TGR block: inactive; Cycloheximide cs: inactive; NS1 inh: inactive; Shiga toxin inh: inactive

How did COC(=O)c1ccc2c(=O)n(Cc3ccc(C(=O)NCCCN4CCC(C)CC4)cc3)c(=S)[nH]c2c1 do in these assays?
Pf growth 96h: inconclusive; Sm TGR block: inconclusive; Cycloheximide cs: inactive; Pf growth 48h: inconclusive; Shiga toxin inh: inactive

Results for Nc1c(C(=O)Nc2ccc(F)cc2)sc(=S)n1-c1ccccc1F ?
Pf growth 96h: inactive; Sm TGR block: inactive; Cycloheximide cs: 29; Pf growth 48h: inactive; Shiga toxin inh: 60

Results for CC(C)c1ccc(N2C(=O)CC(Sc3ncn[nH]3)C2=O)cc1 (stereo unspecified) ?
Pf growth 96h: inactive; Sm TGR block: 0.56µM; Cycloheximide cs: inactive; NS1 inh: inactive; Shiga toxin inh: inactive

What do the screens show for `COc1ccc2nc(-c3ccccn3)[nH]c2c1`?
Pf growth 96h: inactive; Sm TGR block: inactive; Cycloheximide cs: 36; Pf growth 48h: inactive; NS1 inh: inactive; Shiga toxin inh: 59

Screening data deposited in PubChem BioAssay by National Center for Advancing Translational Sciences (NCATS).
